Measured values from PubChem BioAssay (EPA / NIEHS).
The source made the active and inactive calls. Rule for the calls: active = hit-call score of the fitted dose curve at least 0.9, where 1 is the maximum; inactive = score below 0.9.

Experiments:
Conditions in all cases: mRNA level, 48 h; actives raise or lower the signal
Caspase-3 (Homo sapiens) = Caspase-3 (Homo sapiens) (UniProt P42574); test: LTEA_HepaRG_CASP3: Life Technologies and Expression Analysis (LTEA) Assay for cysteine-aspartic acid protease (CASP3) using HepaRG (AID 2283477)
Caspase-3 (Homo sapiens), sequence (P42574 whole entry, looked up): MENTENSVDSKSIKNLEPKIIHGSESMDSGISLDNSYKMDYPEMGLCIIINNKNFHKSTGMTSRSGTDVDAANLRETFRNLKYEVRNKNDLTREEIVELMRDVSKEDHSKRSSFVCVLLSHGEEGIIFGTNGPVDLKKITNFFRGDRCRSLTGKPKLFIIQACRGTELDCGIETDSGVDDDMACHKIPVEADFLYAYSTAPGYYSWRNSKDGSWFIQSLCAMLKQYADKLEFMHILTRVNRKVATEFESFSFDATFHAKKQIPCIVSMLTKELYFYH
Method in brief: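 In HepaRG liver cells dosed for 48 h at up to 100 uM (eight-point, duplicate), CASP3 expression changes are scored by qRT-PCR. Activity is fitted in both directions with 0.5% DMSO as baseline.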

[1] = read-out: Cytochrome P450 (CYP24A1), CYP24A1 (gene 1591); test: LTEA_HepaRG_CYP24A1: Life Technologies and Expression Analysis (LTEA) Assay for Cytochrome P450 (CYP24A1) using HepaRG (AID 2283478)
Method in brief: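 Human liver HepaRG cultures receive each chemical for 48 h across an eight-point half-log series topping at 100 uM in 0.5% DMSO. Induction or suppression of CYP24A1 mRNA is scored relative to vehicle after housekeeping-gene normalization.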

[2] = read-out: Cytochrome P450 (CYP1A2), CYP1A2 (gene 1544); test: LTEA_HepaRG_CYP1A2: Life Technologies and Expression Analysis (LTEA) Assay for Cytochrome P450 (CYP1A2) using HepaRG (AID 2283479)
Method in brief: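 Assesses CYP1A2 mRNA in human HepaRG liver cells after 48 h chemical exposure at up to 100 uM. Values come from qRT-PCR with bidirectional curve fitting relative to DMSO.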

[3] = read-out: cysteine-aspartic acid protease (CASP8), CASP8 (gene 841); test: LTEA_HepaRG_CASP8: Life Technologies and Expression Analysis (LTEA) Assay for cysteine-aspartic acid protease (CASP8) using HepaRG (AID 2283480)
Method in brief: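 CASP8 transcript measured by TaqMan qRT-PCR with ACTB/GAPDH/POLR2A normalization, after 48 h chemical exposure of HepaRG cells in serum-free induction medium. Eight concentrations, top 100 uM, half-log steps, 0.5% DMSO vehicle; fits in both directions versus DMSO.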

[4] = read-out: Cytochrome P450 (CYP2B6), CYP2B6 (gene 1555); test: LTEA_HepaRG_CYP2B6: Life Technologies and Expression Analysis (LTEA) Assay for Cytochrome P450 (CYP2B6) using HepaRG (AID 2283481)
Method in brief: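 Using 48 h treatment of HepaRG cells in serum-free induction medium, concentrations spanned half-log steps from 100 uM in 0.5% DMSO vehicle. CYP2B6 mRNA induction or loss is scored by qRT-PCR against DMSO.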

[5] = read-out: Cytochrome P450 2C19 (Homo sapiens) (UniProt P33261); test: LTEA_HepaRG_CYP2C19: Life Technologies and Expression Analysis (LTEA) Assay for CYP2C19 using HepaRG (AID 2283482)
Method in brief: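 Human HepaRG liver cells received test chemicals for 48 h (highest 100 uM, half-log dilutions in 0.5% DMSO). CYP2C19 mRNA induction or loss is read by multiplexed qRT-PCR and fitted in both directions versus vehicle.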

CYP2C8 (gene 1558) = test: LTEA_HepaRG_CYP2C8: Life Technologies and Expression Analysis (LTEA) Assay for CYP2C8 using HepaRG (AID 2283483)
Method in brief: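 CYP2C8 expression measured by TaqMan qRT-PCR and normalized to three housekeeping genes. HepaRG cultures were treated for 48 h with an eight-point half-log series topping at 100 uM, vehicle 0.5% DMSO, duplicates; fitted both directions against DMSO.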

CYP2C9 (gene 1559) = test: LTEA_HepaRG_CYP2C9: Life Technologies and Expression Analysis (LTEA) Assay for CYP2C9 using HepaRG (AID 2283484)
Method in brief: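 CYP2C9 transcript level, quantified by TaqMan qRT-PCR against three housekeeping genes, was fitted bidirectionally relative to 0.5% DMSO. HepaRG cultures were treated 48 h, in duplicate, at eight half-log concentrations topping at 100 uM.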

CYP2E1 (gene 1571) = test: LTEA_HepaRG_CYP2E1: Life Technologies and Expression Analysis (LTEA) Assay for CYP2E1 using HepaRG (AID 2283485)
Method in brief: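 Assay uses 48 h exposure of HepaRG hepatic cells, eight concentrations to 100 uM. Expression of CYP2E1 is quantified by TaqMan qRT-PCR with ACTB, GAPDH and POLR2A normalization; curves fitted in both directions relative to vehicle.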

CYP4A11 (gene 1579) = test: LTEA_HepaRG_CYP4A11: Life Technologies and Expression Analysis (LTEA) Assay for CYP4A11 using HepaRG (AID 2283486)
Method in brief: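 Readout is CYP4A11 mRNA induction or suppression (qRT-PCR, ACTB/GAPDH/POLR2A normalization) in human HepaRG cells after 48 h chemical treatment, concentrations to 100 uM in 0.5% DMSO, fitted bidirectionally against vehicle.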

[6] = read-out: Cytochrome P450 3A4 (Homo sapiens) (UniProt P08684); test: LTEA_HepaRG_CYP3A4: Life Technologies and Expression Analysis (LTEA) Assay for CYP3A4 using HepaRG (AID 2283487)
Method in brief: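 CYP3A4 transcript measured by TaqMan qRT-PCR and normalized to three housekeeping genes after 48 h chemical exposure of human HepaRG cells. Top concentration 100 uM, half-log steps, 0.5% DMSO vehicle; gain or loss fitted against DMSO baseline.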

[7] = read-out: DNA damage-inducible transcript 3 (DDIT3), DDIT3 (gene 1649); test: LTEA_HepaRG_DDIT3: Life Technologies and Expression Analysis (LTEA) Assay for DNA damage-inducible transcript 3 (DDIT3) using HepaRG (AID 2283488)
Method in brief: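 Eight-point concentration-response (100 uM highest, half-log dilutions) in HepaRG, 48 h, duplicate wells. Endpoint: qRT-PCR mRNA, normalized (ACTB, GAPDH, POLR2A), bidirectional fitting with DMSO as baseline.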

[8] = read-out: Pro-epidermal growth factor (Homo sapiens) (UniProt P01133); test: LTEA_HepaRG_EGF: Life Technologies and Expression Analysis (LTEA) Assay for Epidermal growth factor (EGF) using HepaRG (AID 2283489)
Method in brief: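 EGF expression changes in human HepaRG cells are scored by bidirectional fitting relative to 0.5% DMSO controls. Chemicals are tested at eight half-log concentrations up to 100 uM for 48 h in serum-free induction medium.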

[9] = read-out: Early growth response protein 1 (EGR1) transcription factor, EGR1 (gene 1958); test: LTEA_HepaRG_EGR1: Life Technologies and Expression Analysis (LTEA) Assay for Early growth response protein 1 (EGR1) transcription factor using HepaRG (AID 2283490)
Method in brief: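 EGR1 transcript levels quantified by qRT-PCR (Fluidigm arrays) against three housekeeping genes after 48 h chemical exposure of HepaRG cells. Eight-point half-log series topping at 100 uM, 0.5% DMSO vehicle, analyzed for gain or loss.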

[10] = read-out: Ezrin (EZR), EZR (gene 7430); test: LTEA_HepaRG_EZR: Life Technologies and Expression Analysis (LTEA) Assay for Ezrin (EZR) using HepaRG (AID 2283491)
Method in brief: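 HepaRG, 48 h chemical exposure, 8-pt half-log series from 100 uM, 0.5% DMSO vehicle, duplicates. Read-out: EZR mRNA by TaqMan qRT-PCR (Fluidigm array), housekeeping-normalized; bidirectional curve fit vs DMSO baseline.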

[11] = read-out: Cytochrome P450 3A7 (Homo sapiens) (UniProt P24462); test: LTEA_HepaRG_CYP3A7: Life Technologies and Expression Analysis (LTEA) Assay for CYP3A7 using HepaRG (AID 2283492)
Method in brief: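 Cells were thawed, plated, cultured 48 h, then treated for a further 48 h with chemicals (eight-point half-log series from 100 uM, 0.5% DMSO). RNA was isolated and CYP3A7 expression quantified by qRT-PCR normalised to ACTB, GAPDH and POLR2A.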

CYP3A5 (gene 1577) = test: LTEA_HepaRG_CYP3A5: Life Technologies and Expression Analysis (LTEA) Assay for CYP3A5 using HepaRG (AID 2283493)
Method in brief: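 Readout was CYP3A5 mRNA by qRT-PCR. HepaRG cultures were exposed for 48 h in serum-free induction medium to chemicals at up to 100 uM, and responses were fitted in both directions relative to DMSO vehicle.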

[12] = read-out: Fatty Acid-Binding Protein 1 (FABP1), FABP1 (gene 2168); test: LTEA_HepaRG_FABP1: Life Technologies and Expression Analysis (LTEA) Assay for Fatty Acid-Binding Protein 1 (FABP1) using HepaRG (AID 2283494)
Method in brief: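 FABP1 expression by TaqMan qRT-PCR, normalised to three housekeeping genes, in HepaRG cells after 48 h chemical treatment. Eight-point half-log series topping at 100 uM in 0.5% DMSO, duplicates; gain or loss fitted relative to vehicle.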

[13] = read-out: Cytochrome P450 7A1 (Homo sapiens) (UniProt P22680); test: LTEA_HepaRG_CYP7A1: Life Technologies and Expression Analysis (LTEA) Assay for Cytochrome P450 7A1 (CYP7A1) using HepaRG (AID 2283496)
Method in brief: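 Using 0.5% DMSO as vehicle and baseline, chemicals were tested in duplicate over an 8-point range from 100 uM on HepaRG cells for 48 h; qRT-PCR signals were normalised to ACTB, GAPDH and POLR2A.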

[14] = read-out: Cytochrome P450 4A22 (Homo sapiens) (UniProt Q5TCH4); test: LTEA_HepaRG_CYP4A22: Life Technologies and Expression Analysis (LTEA) Assay for Cytochrome P450 4A22 (CYP4A22) using HepaRG (AID 2283495)
Method in brief: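 Cryopreserved HepaRG cells, plated and cultured 48 h, then switched to serum-free induction medium and treated 48 h (duplicates, up to 100 uM, half-log steps, 0.5% DMSO). Expression change of CYP4A22 was fitted bidirectionally against vehicle.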

Measured: AC50

Cytochrome P450 3A4 (Homo sapiens), sequence (P08684 whole entry, looked up): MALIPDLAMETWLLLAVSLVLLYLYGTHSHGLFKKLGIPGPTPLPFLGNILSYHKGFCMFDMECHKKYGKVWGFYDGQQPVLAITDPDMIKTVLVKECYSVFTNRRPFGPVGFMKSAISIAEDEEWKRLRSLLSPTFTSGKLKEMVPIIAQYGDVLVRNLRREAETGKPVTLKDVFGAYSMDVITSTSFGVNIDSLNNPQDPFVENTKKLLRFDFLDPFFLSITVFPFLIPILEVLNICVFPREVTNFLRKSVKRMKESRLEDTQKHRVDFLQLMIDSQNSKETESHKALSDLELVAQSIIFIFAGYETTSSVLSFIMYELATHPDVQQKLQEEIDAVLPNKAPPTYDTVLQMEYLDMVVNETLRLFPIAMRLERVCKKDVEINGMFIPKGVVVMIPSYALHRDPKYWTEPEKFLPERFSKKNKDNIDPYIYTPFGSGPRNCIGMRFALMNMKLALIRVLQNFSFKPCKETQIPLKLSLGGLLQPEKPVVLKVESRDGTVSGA
Cytochrome P450 3A7 (Homo sapiens), sequence (P24462 whole entry, looked up): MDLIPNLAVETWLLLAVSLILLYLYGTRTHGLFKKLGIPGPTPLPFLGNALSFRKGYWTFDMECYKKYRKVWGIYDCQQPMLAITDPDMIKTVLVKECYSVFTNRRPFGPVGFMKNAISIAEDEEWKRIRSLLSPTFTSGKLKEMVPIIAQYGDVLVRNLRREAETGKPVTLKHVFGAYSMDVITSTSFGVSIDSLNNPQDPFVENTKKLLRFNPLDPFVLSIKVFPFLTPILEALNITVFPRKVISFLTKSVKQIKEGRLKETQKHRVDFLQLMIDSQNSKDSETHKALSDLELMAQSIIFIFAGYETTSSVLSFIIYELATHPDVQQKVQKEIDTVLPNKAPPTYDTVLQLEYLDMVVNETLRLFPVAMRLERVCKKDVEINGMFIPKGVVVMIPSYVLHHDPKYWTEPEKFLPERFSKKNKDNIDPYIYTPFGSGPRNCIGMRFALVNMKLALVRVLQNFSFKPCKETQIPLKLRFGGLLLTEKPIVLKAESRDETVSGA
Cytochrome P450 2C19 (Homo sapiens), sequence (P33261 whole entry, looked up): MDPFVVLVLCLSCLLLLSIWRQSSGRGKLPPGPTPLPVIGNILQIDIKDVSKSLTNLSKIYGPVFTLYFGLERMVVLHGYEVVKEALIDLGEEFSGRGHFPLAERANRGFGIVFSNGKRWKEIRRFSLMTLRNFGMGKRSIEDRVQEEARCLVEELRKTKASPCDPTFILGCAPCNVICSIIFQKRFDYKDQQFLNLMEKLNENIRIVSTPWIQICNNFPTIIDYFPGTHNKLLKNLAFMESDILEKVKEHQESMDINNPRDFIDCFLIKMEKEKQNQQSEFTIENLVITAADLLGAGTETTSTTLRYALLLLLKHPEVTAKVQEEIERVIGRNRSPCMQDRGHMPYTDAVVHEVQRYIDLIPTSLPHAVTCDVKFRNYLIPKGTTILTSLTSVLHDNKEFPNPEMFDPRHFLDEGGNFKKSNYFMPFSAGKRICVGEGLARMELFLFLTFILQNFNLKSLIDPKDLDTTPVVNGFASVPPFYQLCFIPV

Fc1ccccc1[C@@H](F)COC1CCC(Nc2ncnc3[nH]ncc23)CC1 (stereo partly drawn)
inactive: [1] | [3] | CYP2C8 (gene 1558) | [10] | CYP3A5 (gene 1577)
active: Caspase-3 (Homo sapiens) 24.9 µM | [2] 29.1 µM | [4] 30.9 µM | [5] 67.9 µM | CYP2C9 (gene 1559) 37.7 µM | CYP2E1 (gene 1571) 12.7 µM | CYP4A11 (gene 1579) 40.1 µM | [6] 35.6 µM | [7] 28.9 µM | [8] 50 µM | [9] 14.3 µM | [11] 83.1 µM | [12] 64 µM | [13] 77.1 µM

Cc1c(-c2cccnc2)c2ccccc2n1CCCCC(=O)O
active: [2] 50 µM | [4] 35.9 µM | [11] 21.3 µM
not listed: [3]
inactive: all other assays above

CC/C(=C\C(=N/O)C(N)=O)C(C)[N+](=O)[O-] (stereo not drawn)
active: [2] 26.5 µM
not listed: [14]
inactive: all other assays above

CCN(C(=O)c1cc(C)cc(OC[C@H](C)Nc2ccncc2)c1)C(C)C
active: Caspase-3 (Homo sapiens) 19.6 µM | [2] 12.7 µM | [4] 7.91 µM | [5] 8.16 µM | CYP2C8 (gene 1558) 58.4 µM | CYP2C9 (gene 1559) 56.6 µM | CYP2E1 (gene 1571) 27.9 µM | CYP4A11 (gene 1579) 33.8 µM | [6] 8.63 µM | [7] 48 µM | [11] 8.43 µM | [12] 2.25 µM | [13] 50.5 µM
inactive: [1] | [3] | [8] | [9] | [10] | CYP3A5 (gene 1577)

O=C1OC(=O)C2C3C=CC(C3)C12 (stereo not drawn)
not listed: CYP3A5 (gene 1577) | [14]
inactive: all other assays above

O=C(O)CC(O)C(=O)O (stereo not drawn)
not listed: [3]
inactive: all other assays above
